The list is not random: actives were taken first. Their share in the collection is about 4.2%.
DAX1 StAR inh: blocks DAX1 repression of SF-1 activated StAR promoter | HEK293T StAR-luciferase reporter, SF-1/DAX-1 repression relief | inhibition, % at 6.8 µM | 370,000 tested, 1.1% active | AID 652010;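 active = inhibition above the mean over all tested compounds plus 3 SD, cut at about 3.6% in these data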;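 also: 0% = DAX-1 cells with DMSO and 100% = cells lacking DAX-1 with DMSO; higher inhibition means more luminescence from relief of DAX-1 repression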
hgDAF12 agonist: agonists of H. glycines DAF-12 nuclear receptor | HEK293 GAL4-hgDAF12 UAS-luciferase reporter, agonist luminescence; normalized to butyrate control | activation, % at 6.8 µM | 370,000 tested, 1.8% active;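 active = activation above a cutoff set at the mean of all screened compounds plus 3 SD, cut at about 10% in these data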;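 also: 0% = DMSO wells and 100% = sodium butyrate wells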
ssDAF12 agonist: activates DAF-12 receptor from parasite S. stercoralis. AID 652126. 370,000 tested, 1% active. activation, % at 6.8 µM. HEK293 ssDAF-12/GRIP1 lit1-tk-luc reporter, luminescence; % of 3 µM dafachronic acid response;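 active = activation above the mean over all tested compounds plus 3 SD, cut at about 0.9% in these data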;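 also: 0% = DMSO-only wells and 100% = 3 µM delta7-dafachronic acid wells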
SMARCA2 activ: SMARCA2 function activation, primary screen; MG213 cells, MMTV-luciferase reporter, dexamethasone, overnight; activation, % at 9.1 µM; 370,000 tested, 1% active; in the data active = activation above about 7.8%;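 also: 0% = vehicle wells and 100% = reference activator wells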
hcDAF-12 act: activates DAF-12 receptor from parasite H. contortus. activation, % at 6.8 µM. 370,000 tested, 1.4% active. AID 652067. HEK293 hcDAF-12 lit1-tk-luc reporter, luminescence; 0% DMSO, 100% Δ7-dafachronic acid;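 active = activation above the mean of all tested compounds plus 3 SD, cut at about 5.5% in these data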;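 also: 100% = response to 3 µM Δ7-dafachronic acid high control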
Numbers without * were called inactive; x = not tested or not shown.

SMILES | DAX1 StAR inh | hgDAF12 agonist | ssDAF12 agonist | SMARCA2 activ | hcDAF-12 act
CCN(CC1CCCO1)C(=O)c1cc(COc2cc(C)c(Cl)c(C)c2)on1 (stereo not drawn) | 0.3 | 7.3 | 1.5* | -0.4 | 4.6
O=C(NCc1ccccc1)O[C@H]1CC[C@@]23CCCN2C(=O)CCC[C@H]3C1 | x | 1.6 | -1.9 | x | -2.2
CCCCCCCCN1CCS(=O)(=O)N(Cc2ccc(Cl)cc2)C(C(=O)OC)C1 (stereo not drawn) | 0.6 | -1.7 | -1.2 | 0.2 | 0.2
CC(=O)C1=C(C)N(Cc2ccc(Br)cc2)C(=S)NC1c1cccc(Br)c1 (stereo not drawn) | -1.3 | 1.1 | -1.5 | -4.2 | -0.1
CC(=O)NCCc1ccc(C(=O)CSc2nnc(C3CC3)n2C2CC2)cc1 | 4.5* | 1.8 | -0.8 | -0.8 | 3.2
N/C(=N\OC(=O)c1ccco1)c1cccc([N+](=O)[O-])c1 | 1.7 | 13.1* | -0.2 | 3.4 | 5.3
O=C(Nc1nc(=O)[nH]s1)c1ccccc1 | -0.4 | -0.3 | -1.0 | -2.3 | -0.2
Cc1cc2ncc(-c3ccc(Cl)cc3)cn2n1 | 3.7* | 10.7* | -0.8 | 7.4 | 2.1
O=C(NCCc1ccccc1)c1ccc2nccnc2c1 | 4.2* | 10.7* | -0.4 | 1.1 | 4.6
COc1ccc(C2NC(C(=O)O)Cc3c2[nH]c2ccccc32)cc1OC (stereo not drawn) | 0.1 | 1.1 | -0.5 | -0.6 | 1.4
COc1ccc(/C=C/c2c(-c3ccc(OC)cc3)oc3ccccc23)cc1 | 0.0 | 2.7 | -0.6 | 2.5 | -0.2
Cc1ccc(S(=O)(=O)N/N=C/c2c[nH]c3ccccc23)cc1 | -0.7 | 0.8 | 0.9* | -4.6 | 1.4
O=C(NCC(c1ccccc1)c1ccccc1)[C@H](Cc1c[nH]c2ccccc12)NC1(C(=O)NC2CCCCC2)CCC1 | x | -0.6 | -1.3 | x | 0.5
CCOC(=O)C1=C(C)c2ccccc2OC1(CC)C(=O)OCC (stereo not drawn) | -0.9 | 0.9 | -0.3 | -1.4 | -1.9
C[C@H]1CN([C@@H](C)CO)C(=O)CCCn2nncc2CO[C@@H]1CN(C)S(=O)(=O)c1cccs1 | -0.2 | -1.0 | -0.6 | -2.5 | -1.0
O=C(NCC1CC1)c1ccc2c3n(nc2c1)-c1ccc(Cl)cc1CO3 | 0.7 | 11.8* | -1.1 | 6.0 | 2.2
O=C(c1[nH]c(C(F)(F)F)nc1-c1ccccc1)N1CCN(c2c(Cl)cncc2Cl)CC1 | -0.5 | -1.2 | -0.7 | -3.4 | -0.8
COc1cc2c(cc1NC(=O)C(C)OC(=O)c1ccc(S(=O)(=O)Nc3ccccc3Cl)cc1)oc1ccccc12 (stereo not drawn) | -0.6 | 0.8 | 0.7 | 3.9 | 5.8*
CC(=O)CC[C@@H]1CC[C@]2(CCCN(C(=O)c3ccno3)C2)O1 | 0.0 | -0.9 | 0.0 | -1.2 | -0.6
CCOC(=O)Cc1csc(NC(=O)c2cc3ccccc3o2)n1 | 1.2 | 3.8 | -1.6 | 2.9 | 0.9
O=C(NCc1ccccc1)C(c1ccncc1)n1c(=O)c(-c2cc3ccccc3[nH]2)nc2ccccc21 (stereo not drawn) | 3.1 | 8.7 | 2.7* | 0.8 | 5.7*
CSc1ccc(/C=C(/NC(=O)c2ccc(C)cc2)C(=O)Nc2cccc(F)c2)cc1 | -0.2 | 5.1 | -1.4 | -2.3 | 6.3*
O=C(CSc1nnc(-c2cnccn2)n1-c1ccccc1)c1ccc(F)cc1 | -1.1 | -2.9 | -0.6 | 2.3 | -0.7
COc1ccccc1C(=O)NNC(=O)c1cccc(C)c1 | 1.5 | 7.9 | 1.1* | 6.3 | 5.2
Cc1ccc2nc(-c3cccc(Br)c3)c(Cc3cccc(Cl)c3)n2c1 | 7.3* | 9.8 | 0.7 | 2.4 | 5.0
SMILES | DAX1 StAR inh | hgDAF12 agonist | ssDAF12 agonist | SMARCA2 activ | hcDAF-12 act
Cc1ccc(NC(=O)C2CCCN(S(=O)(=O)c3ccc4[nH]c(=O)ccc4c3)C2)cc1C (stereo not drawn) | -0.4 | -3.0 | -0.8 | -1.7 | 0.8
CN1CCCC1CCNS(=O)(=O)c1ccc(Br)cc1 (stereo not drawn) | -0.6 | -2.1 | -1.6 | -1.7 | -2.3
COc1cccc(-c2cc(C(=O)N3CCOCC3)no2)c1 | 2.2 | 10.3 | -0.3 | 5.4 | 3.4
O=S(=O)(NCc1ccccc1)c1cc(Br)ccc1Br | -0.9 | -0.3 | -1.9 | 0.1 | -1.9
CCCc1nnc(NC(=O)c2cccc(OC)c2)s1 | 4.0* | 12.8* | -0.1 | 2.1 | 1.1
O=C(O)c1cccc(N=NN2CCOCC2)c1 | 3.7* | 6.9 | -0.5 | 4.3 | 1.6
COc1ccc(NC(=S)NC(=O)/C=C/c2ccccc2)cc1 | -0.5 | -2.2 | -1.6 | 1.0 | -1.6
